Hit rate of the full screen: of about 31,000 sequences, about 1,400 (4.5%) were called active. This is one part of a sample in which actives are shown more often than they occur.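 Rule for the calls: active = median seed-adjusted z-score above 1 or below -1; inactive = the rest.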

The assay in a line: Novel Modifiers of Survival Motor Neuron (SMN) Protein: Gene Identification via Genome-wide siRNA Screen.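 Note: luminescence tracks full-length SMN protein made from the SMN2 reporter.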 As to conditions: HEK293T SMN2-luciferase reporter, siRNA knockdown, 72 h; actives lie on both sides. An outline of the steps:
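Steps: spot 1 pmol siRNA, add Lipofectamine RNAiMax in serum-free DMEM, seed HEK293T SMN2–luciferase reporter cells; incubate 72 h at 37 °C; add ONE-Glo; normalize luminescence to control siRNA, log10, MAD. Candidates: |MAD| > 1.0.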
As to AGUGUACAAUCGAUAAAAATT against ESR2, the median seed-adjusted z-score was -1.1 (active).

CCCUCUUUGGUCUAACUCATT against HOXA3: the median seed-adjusted z-score was 0.315 (inactive).

For GCAGAGAUCUUUGUAGUCUTT against FTSJ3, the median seed-adjusted z-score is 0.437 (inactive).

Take AGGUCAAGCUUAGUGACAATT against ZDHHC8: the median seed-adjusted z-score is 0 (inactive).

On to GCAACUCAAAGGUGAUAAATT against CCNK, for which the median seed-adjusted z-score is -0.717 (inactive).

For the sequence GGCACAAUUUCAACUCCAUTT against GPR35, the median seed-adjusted z-score is -1.46 (active).

Regarding GGCCUUUGGUGAAAACCGUTT against CLDN11, the median seed-adjusted z-score is 0.268 (inactive).

GCUUCUCGGCUGUCCAUGATT against CLCNKB: the median seed-adjusted z-score was 0.428 (inactive).

On to CGCACGCUCUUCAAAUUCUTT against ADRA2A, for which the median seed-adjusted z-score is -0.65 (inactive).

Take GGGACAAGCUUGACAAGGUTT against TRIM62: the median seed-adjusted z-score is -0.000231 (inactive).

Consider AGCUGGAGGUCAACAAGUATT against TIMP3, for which the median seed-adjusted z-score was -1.05 (active).

Turning to GCCUAAACAGUGACCGAUUTT against BDH1, the median seed-adjusted z-score is -0.0253 (inactive).

For CCAGAUAUGGUAUCCCAAUTT against ZNF227, the median seed-adjusted z-score is 0.0194 (inactive).

As to GGAGCAUUCUCAUUCGAGATT against CSTF3, the median seed-adjusted z-score is 0.0879 (inactive).

For the sequence GCAGAUUUUGAGCAACUGATT against TRIM5, the median seed-adjusted z-score is 0.0758 (inactive).

Consider GAUGUAACAUUGACAUUGATT against NOTCH2, for which the median seed-adjusted z-score is 0.000598 (inactive).

With CCCUGCUCCUCACUCAUUUTT against KRTAP5-5, the median seed-adjusted z-score was -1.07 (active).

Take CACGGUAUAUGUUAGAGUATT against DSG3: the median seed-adjusted z-score was 0 (inactive).

With CUAUGGACAUGUCAAUUGUTT against CCNA2, the median seed-adjusted z-score was 0.136 (inactive).

On to GCAUUUCGCCUGACCAUUATT against SENP1, for which the median seed-adjusted z-score is 0.625 (inactive).

Consider CGAAGUUCAAGUAUAGGUATT against RAG1, for which the median seed-adjusted z-score is -1.35 (active).

On to GAUUCUUUUGAAAAAGUGATT against ZNF675, for which the median seed-adjusted z-score is -0.343 (inactive).

Take GGGACCAUCCUGUUCUUCATT against KCNK12: the median seed-adjusted z-score was 1.04 (active).

Turning to AAAUCUUCGUGAACUUGGATT against MMD, the median seed-adjusted z-score is 0.193 (inactive).

Take CGACAAGUCUUCGACCUGATT against DGKZ: the median seed-adjusted z-score is 0 (inactive).

As to AGAUCAUUGCUUUCAGUGATT against PRDX1, the median seed-adjusted z-score is 0.288 (inactive).

Regarding GGAUCAAUGAGUUCUCCAUTT against FMOD, the median seed-adjusted z-score is -1.32 (active).

For GAGCGAGUUUUACCUGAUATT against ABCA10, the median seed-adjusted z-score was -0.104 (inactive).

As to GUAGCAGGGCUGAACCCAUTT against ZMAT5, the median seed-adjusted z-score was 0.292 (inactive).

With CCCUAUCCAUGUUCCAUGUTT against HDAC10, the median seed-adjusted z-score was -0.165 (inactive).

For GCUCAUUCCAGGUCAAUCATT against MLL3, the median seed-adjusted z-score was -0.248 (inactive).

On to GCAAGUACCUGUAAUUGAATT against KLF3, for which the median seed-adjusted z-score is 0.628 (inactive).

On to CAUUCCCUGUUGUAAUCAATT against MDH1, for which the median seed-adjusted z-score is -0.154 (inactive).

For the sequence GAUCCAGAAGGGUAGUUAUTT against SERPINB2, the median seed-adjusted z-score was -0.0739 (inactive).

GGAGGGCAUUGUCACUAAATT against MCM3: the median seed-adjusted z-score was 0.339 (inactive).

As to AAAUCCUUGGGUCAACAUUTT against NOX1, the median seed-adjusted z-score was -0.221 (inactive).

Take GGUUUUUCAAGUACGAAAATT against RPS6KB1: the median seed-adjusted z-score was 1.4 (active).

For GCAAGUAUUUUGACAAGGUTT against KIF7, the median seed-adjusted z-score is 0.0274 (inactive).

Turning to GAUCAAAUAUGACUUCCUATT against GPR103, the median seed-adjusted z-score is 0 (inactive).

For the sequence CAGUGGUAAGAAAGAGAAATT against NRCAM, the median seed-adjusted z-score was -0.0304 (inactive).

Take CCCUCGGGAUCACACUUAUTT against MFSD1: the median seed-adjusted z-score is -0.0833 (inactive).

Take CGACUAUGCUUUAGAUUAUTT against MAS1: the median seed-adjusted z-score was -0.0551 (inactive).

Regarding GUACCUUUUCCAAACCAAATT against SETD8, the median seed-adjusted z-score was -1.52 (active).

With CCUACUAUGAUGUUAGUAATT against SCGN, the median seed-adjusted z-score is -0.0164 (inactive).

With GAAAGUCCAGAUGAGGAUATT against KLF9, the median seed-adjusted z-score was 0.767 (inactive).

For the sequence GGCUUAACUUUAGUGUUGATT against PRDM2, the median seed-adjusted z-score is 1.12 (active).

For CCAAUACUAACAUCUUCAATT against MCART1, the median seed-adjusted z-score was -0.605 (inactive).

For the sequence GCUAUGUCAUCACUACCAATT against KCNAB3, the median seed-adjusted z-score was 0.0697 (inactive).

Regarding GUGGGAAAGUCUAUGGAAATT against KLF9, the median seed-adjusted z-score is 0.767 (inactive).

On to GCAGCUUCAAGAUCAAUGATT against ANTXR1, for which the median seed-adjusted z-score is -0.0849 (inactive).

For GGAAGUACCUGAGUGUGCATT against MTCH1, the median seed-adjusted z-score was 0 (inactive).

As to CAUUGAAACUGAUAAACCATT against ARCN1, the median seed-adjusted z-score is -1.25 (active).

Regarding GAGUGAGAGCUGUAGAAAATT against CREB3, the median seed-adjusted z-score is 0.0509 (inactive).

Take CAUGCGGUCUUAGAAAUGATT against HNRPUL1: the median seed-adjusted z-score is -0.047 (inactive).

Take CAUCAGAUCUUGAUCAGUUTT against NKTR: the median seed-adjusted z-score was -1.1 (active).

As for CGUCAACGAUCGGAAGAAATT against TTLL9, the median seed-adjusted z-score was 0.0534 (inactive).

On to CCCAUUUCGGACUCCAAAATT against IRX3, for which the median seed-adjusted z-score is -0.285 (inactive).

Take CCUCACACUUGAUUCAGUUTT against RPP38: the median seed-adjusted z-score was 0.07 (inactive).

On to CCAGGUGAAAUGUCAACUATT against HERC5, for which the median seed-adjusted z-score is -0.422 (inactive).

Consider AGGAGAAUGUGAUCCGAGATT against TXNDC14, for which the median seed-adjusted z-score was -2.39 (active).

In the case of GUAUAUGACUGUACACUCATT against AGPAT4, the median seed-adjusted z-score was 0.149 (inactive).

GAUUCUACUGUCUUACUAATT against HIATL1: the median seed-adjusted z-score is 0.327 (inactive).

As to UCCCAGUGAUUAUACGUUATT against ARPC4, the median seed-adjusted z-score is -0.211 (inactive).

With GGCCUAGUGUAAUCUCCCATT against ZNF774, the median seed-adjusted z-score is -0.0834 (inactive).

As to GAAUGACCAGAGACAUCUATT against INSR, the median seed-adjusted z-score was 0.172 (inactive).

As for GGAAUCGUGGAGAAUAUGATT against NUBP2, the median seed-adjusted z-score is -0.21 (inactive).

With CUACCCAACCUGUAGCUAATT against UBE2J1, the median seed-adjusted z-score was -1.2 (active).

For the sequence GGAGGCUUCUUUAUGAAUUTT against FXYD4, the median seed-adjusted z-score was -0.0447 (inactive).

Consider CACUUUAGAUGAUAUCAGATT against PPP3CA, for which the median seed-adjusted z-score was 0.74 (inactive).

Consider GGUUGACAAAUGCAGGAUATT against RIOK2, for which the median seed-adjusted z-score is -0.16 (inactive).

In the case of GCUUCACUCAGAUUCCGAUTT against DYNC1I2, the median seed-adjusted z-score was -0.167 (inactive).

Take CUAGUUUGUUGCAAAAUAATT against CDKN2C: the median seed-adjusted z-score is -0.0789 (inactive).

Take CCCUUAAUCUACAAUAUCATT against PHTF1: the median seed-adjusted z-score was 0.0129 (inactive).

Consider GACCUUCACCGUUACGUUATT against HDLBP, for which the median seed-adjusted z-score is -1.18 (active).

CACUAAUGGAUAUUGCCUATT against BMI1: the median seed-adjusted z-score was 0 (inactive).

Regarding GGAAACGAUUAUUACAACUTT against LRRK2, the median seed-adjusted z-score is -0.671 (inactive).

Consider GAAGUUCUCUUUACAACCATT against RFX2, for which the median seed-adjusted z-score was 0.271 (inactive).

With CGAUGGUAUUGACUAAGUUTT against HSPA1L, the median seed-adjusted z-score is -1.27 (active).

For GCUUUUACAACAUUUCGAATT against SLC30A4, the median seed-adjusted z-score was 0.158 (inactive).

Consider UCAUGAGCCUGAUAAGUGATT against PPP2R5D, for which the median seed-adjusted z-score is 0.848 (inactive).

Turning to CAAGCUCUUUGGUCAAGAATT against SNX4, the median seed-adjusted z-score was -0.144 (inactive).

Take CAAGCGGACCAGGACCUAUTT against CSDC2: the median seed-adjusted z-score is -0.321 (inactive).

As for GAAGGAGCAGGAUUACCAATT against TMED4, the median seed-adjusted z-score was -0.895 (inactive).

In the case of GGAUUACAGUGUCCAAAGATT against ADRA1A, the median seed-adjusted z-score was -1.06 (active).

AGCUCACACUAUGCAUUGATT against KRTAP2-2: the median seed-adjusted z-score is -0.212 (inactive).

As for GCCUGAGACCAAAAACAGATT against SLC2A9, the median seed-adjusted z-score is 0.216 (inactive).

Consider GGACUUGGAUUAUGAACUATT against COL6A3, for which the median seed-adjusted z-score was 0.341 (inactive).

For GAAAUUCCACUGUAUCUAATT against COX7A2, the median seed-adjusted z-score was -0.0808 (inactive).

Consider GAGUGUAACUGCAACCAGATT against NTNG2, for which the median seed-adjusted z-score was 0.403 (inactive).

Turning to GGAACUCAUUAUACAAUGATT against CLCN3, the median seed-adjusted z-score was -0.0801 (inactive).

With GCAUCGCAGUGCUAAACAUTT against DGKA, the median seed-adjusted z-score is -1.36 (active).

GGGAUGUAAUAACAGCAUUTT against GDE1: the median seed-adjusted z-score was -0.256 (inactive).

On to AGUUCAUCGAUGACAUGGATT against COL6A2, for which the median seed-adjusted z-score is 0.0119 (inactive).

For the sequence GGAUGUAGCUGUCAACUGUTT against HSD17B10, the median seed-adjusted z-score is -0.355 (inactive).

As to GGAGAUUAGCAAGACCAUUTT against HOXC10, the median seed-adjusted z-score is 0.000966 (inactive).

With AGGAGUUCUUGGUCAUGAUTT against TNNC2, the median seed-adjusted z-score was -0.773 (inactive).

With CAAACGAGGUGAACGAUGATT against PYGO1, the median seed-adjusted z-score was -1.23 (active).

On to GAACUGUCCGAAUCUAAUUTT against CNTNAP1, for which the median seed-adjusted z-score is 0.176 (inactive).

Take CGUCAAAUUUUUGCACAAATT against GPR176: the median seed-adjusted z-score is 0.0782 (inactive).

CAUUGUCAAUAUAACGAUUTT against GPR98: the median seed-adjusted z-score is -0.509 (inactive).

Regarding CAACAACCUUACACGAGUATT against LRIG2, the median seed-adjusted z-score was 0.386 (inactive).

For GGACAACUAUGGUAAGAAATT against TCF7L1, the median seed-adjusted z-score was -0.251 (inactive).

For the sequence GCAUUUUGCAUAUCCACCATT against TRMT12, the median seed-adjusted z-score was 0.352 (inactive).

For CAGCAACCAAUGAUAUAUATT against POLR2K, the median seed-adjusted z-score is -3.72 (active).

CGAUUGCCCAUCAUCCUGATT against HAO2: the median seed-adjusted z-score is 0.039 (inactive).

On to GAGGCGCACUUCAAGCAUATT against CENTA1, for which the median seed-adjusted z-score was -0.555 (inactive).

Take GGAAGAAACGGAGACUCAATT against DPF1: the median seed-adjusted z-score was 0.144 (inactive).

For CGAGCCACCGAGAAGAUAATT against ATAD3A, the median seed-adjusted z-score was -0.283 (inactive).

Turning to GGGUAACUGUUGAUAACCATT against POGK, the median seed-adjusted z-score is 0.938 (inactive).
